Calls of active or inactive are those of the source. Calls follow the shape of the dose curve; as a rule, active = well fitted inhibition curve with a large enough effect; inconclusive = small, poorly fitted or top-dose-only effect; inactive = no such curve, though single readings can be large or run the other way.
target: Pyruvate kinase (Leishmania mexicana) (UniProt Q27686); experiment: qHTS Validation Assay for Inhibitors of Leishmania Mexicana Pyruvate Kinase (AID 945); conditions: purified L. mexicana pyruvate kinase, enzyme activity, E451W mutant enzyme; series mostly up to 57.5 µM
Sequence (Q27686 2-499 E452W): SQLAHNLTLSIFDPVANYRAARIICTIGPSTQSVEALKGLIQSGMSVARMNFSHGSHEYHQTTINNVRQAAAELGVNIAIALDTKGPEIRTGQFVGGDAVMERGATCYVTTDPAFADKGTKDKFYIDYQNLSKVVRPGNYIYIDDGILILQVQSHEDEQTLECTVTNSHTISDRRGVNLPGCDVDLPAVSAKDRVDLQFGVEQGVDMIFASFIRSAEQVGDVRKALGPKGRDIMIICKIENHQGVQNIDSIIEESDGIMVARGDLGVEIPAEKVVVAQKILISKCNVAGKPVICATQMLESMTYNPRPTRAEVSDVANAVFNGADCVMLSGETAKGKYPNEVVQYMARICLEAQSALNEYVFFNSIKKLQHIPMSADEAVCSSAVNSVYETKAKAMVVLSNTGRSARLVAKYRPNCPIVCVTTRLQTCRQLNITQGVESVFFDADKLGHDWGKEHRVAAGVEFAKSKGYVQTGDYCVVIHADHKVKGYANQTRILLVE
Excerpt: NIH Molecular Libraries Screening Centers Network [MLSCN]
NIH Chemical Genomics Center [NCGC]
PI names: Malcom Walkinshaw, Hugh Morgan and Linda Gilmore
University of Edinburgh, Edinburgh, UK
Species of Leishmania are responsible for a wide spectrum of diseases throughout the tropics and subtropics, ranging from self-healing ulcers to highly disfiguring lesions and serious, often lethal visceral diseases, such as kala-azar. In Leishmania spp. it has been shown that both sugar uptake and gluconeogenesis are necessary to synthesize sufficient hexose-phosphate required for the production of glycoconjugates and the intracellular polysaccharide mannan which are essential for both replication and virulence of the parasites. Therefore, most of the enzymes participating in glycolysis and gluconeogenesis are expected to be essential (Naderer et al., 2006). The assay described here targets pyruvate kinase from Leishmania mexicania (LmPYK) that was obtained as a highly purified preparation from the University of Edinburgh (E451W mutant was provided). A 1536 well assay protocol was set up and validated by screening the LOPAC library in triplicate as an eight point concentration-titration series using the qHTS platform developed at the NCGC.
NCGC Assay Protocol Summary:
Three uL of substrate mix (final concentrations, 50 mM imidazole pH 7.2, 50 mM KCl, 7 mM MgCl2, 0.5 mM PEP, 0.1 mM ADP, 0.01% Tween 20, 0.05% BSA) was dispensed into white solid medium binding Greiner 1536 well plates. 23 nL of compound were delivered by a pin tool and 1 uL of enzyme mix (final concentration, 0.2 nM LmPYK, 50 mM imidazole pH 7.2, 0.05% BSA) was added. Plates were covered with stainless steel gasket-lined lids and incubated at room temperature for 1 hour. Two uL of detection and kinase stop mix (PKLight, Lonza) was added, and luminescence read by a ViewLux (Perkin Elmer) at 2 second exposure/plate using 2x binning. Controls on each plate were as follows: column 1, sixteen-point titration (1:2 dilutions) in duplicate the LmPK activator LOPAC-C8145 beginning at 57 uM final concentration; column 2, sixteen-point titration (1:2 dilutions) in duplicate activator LOPAC-S4063 beginning at 57 uM final concentration; column 3, column 4 DMSO only. Data were normalized to the neutral control (column 3).

outcome, inactive:
OC[C@@H]1O[C@@H](n2cnc3c(NC4CCCC4)ncnc32)[C@@H](O)[C@H]1O
COc1c2c(nc3ccccc13)O[C@@H]([C@@](C)(O)CO)C2
Nc1nc(SCc2ccc([N+](=O)[O-])cc2)c2ncn([C@@H]3O[C@@H](CO)[C@@H](O)[C@H]3O)c2n1
Nc1ncnc2c1nc(Sc1ccc(Cl)cc1)n2[C@@H]1O[C@H]2COP(=O)(O)O[C@@H]2[C@H]1O
CC1(C)CCC(NC(=O)[C@H](N)CCC(=O)O)CC1
C#C[C@H](N)CCC(=O)O
Cc1ccccc1N1CCN(S(=O)(=O)C[C@@]23CC[C@H](C[C@H]2NC(=O)[C@@H](N)CCS(C)(=O)=O)C3(C)C)CC1
NC(=O)C1=CN([C@@H]2O[C@@H](COP(=O)(O)OP(=O)(O)OC[C@@H]3O[C@H](n4cnc5c(N)ncnc54)[C@@H](OP(=O)(O)O)[C@@H]3O)[C@H](O)[C@@H]2O)C=CC1
COc1ccc2c(c1)CCC1C2CC[C@]2(C)[C@H](NCCCCCCN3C(=O)C=CC3=O)CC[C@@H]12 (stereo not given in full)
CN[C@]1(C)[C@@H]2CC[C@@H](C2)C1(C)C
OC[C@@H]1NC[C@@H](O)[C@@H](O)[C@H]1O
CC(C)C[C@H](NC(=O)[C@@H](O)[C@@H](N)Cc1ccccc1)C(=O)O
C[C@@]12C(=O)OC(=O)[C@@]1(C)[C@H]1CC[C@@H]2O1
COc1cc2c(cc1OC)[C@H](c1ccccc1)CN(C)CC2
Nc1ncnc2c1ncn2[C@@H]1CCCO1
COc1cc([C@@H](O)CO)ccc1OS(=O)(=O)O
NC(N)=N[C@H](CCC(=O)O)C(=O)O
NC(=O)c1ncn([C@@H]2O[C@@H](CO)[C@@H](O)[C@H]2O)c1O
COc1cc([C@H](O)CO)ccc1O
N[C@H](CCCC(=O)O)C(=O)O
OC[C@@H]1O[C@@H](n2cnc3c(NC4CCCCC4)ncnc32)[C@@H](O)[C@H]1O
O=C(O)/C=C\[C@H](O)c1ccc(Cl)cc1
C[C@@H]1C(=O)N(C)C(=O)c2nc[nH]c21
CC[C@H](C)[C@@H]1O[C@]2(CC[C@@H]1C)C[C@H]1C[C@H](CC=C(C)[C@@H](O[C@H]3C[C@H](OC)[C@H](O[C@H]4C[C@H](OC)[C@H](O)[C@H](C)O4)[C@H](C)O3)[C@@H](C)C=CC=C3CO[C@@H]4[C@@H](O)C(C)=C[C@H](C(=O)O1)[C@@]34O)O2
N=c1ccn2c(n1)O[C@@H]1[C@@H](O)[C@H](CO)O[C@H]12
OC[C@@H]1O[C@H](O)[C@@H](Cl)[C@H](O)[C@@H]1O
Nc1nc(N)c2nc(CNc3ccc(C(=O)N[C@H](CCC(=O)O)C(=O)O)cc3)cnc2n1
Cc1ccccc1/C=C\C1=NCCN1
OC[C@@H]1NC[C@@H](O)[C@H]1O
NC(=S)NCCC[C@@H](N)C(=O)O
C=C[C@@]1(C)CC(=O)[C@@]2(O)[C@@]3(C)[C@H](O)CCC(C)(C)[C@@H]3[C@H](O)[C@H](OC(C)=O)[C@]2(C)O1
O=C(O)[C@H]1C[C@H](C(=O)O)N1
C=C/C(C)=C/[C@]1(C)SC(=O)C(C)=C1O
CN1CCc2c(cc(O)c(O)c2Cl)[C@H](c2cccc(Cl)c2)C1
CSC(N)=NCCC[C@@H](N)C(=O)O
CNC(=O)[C@@H]1O[C@@H](n2cnc3c(NCc4ccc(N)cc4)ncnc32)[C@@H](O)[C@H]1O
C[C@@H](Cc1ccccc1)Nc1ncnc2c1ncn2[C@@H]1O[C@@H](CO)[C@H](O)[C@@H]1O
Nc1c2c(nc3ccccc13)CCC[C@H]2O
C[C@@H](CN1CCC(Cc2ccccc2)CC1)[C@H](O)c1ccc(O)cc1
O=[N+]([O-])c1ccc(CSc2ncnc3c2ncn3[C@@H]2O[C@@H](CO)[C@@H](O)[C@H]2O)cc1

Source: PubChem BioAssay (NCATS)
